Assay outcomes as filed in PubChem BioAssay.
An excerpt weighted towards active compounds, which were near 0.99% of everything screened.
TRPML1 blocker = human mucolipin-1 channel inhibition; Q9GZU1; TRPML1-inducible cells, Ca2+ dye fluorescence, FDSS; stronger effect = lower value; inhibition of EC80 agonist-evoked calcium signal; activity change, negative = inhibition, % (concentration not given with the values); 0.02% of 390,000 active; in the data active = activity change below about -50%; inconclusive = between about -30% and that limit;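 note: stimulus is agonist 54-4 at its EC80 concentration; % is set by controls: 0 for no effect and ±100 for the full control effect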
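Calcium fluorescence in TRPML1-DL cells induced overnight with Tet: a 110 s read after compound pin addition, then a 110 s antagonist read after challenge with 54-4 at 4 uM final (EC80).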
TRPV1 potentiator = human TRPV1 potentiation; TRPV1-expressing cells, Fluo-8 calcium influx, capsaicin EC20 potentiation; 0.02% of 320,000 active; potentiation, % at 8.33 µM; AID 540277; Q8NER1; in the data active = potentiation above about 80%; inconclusive = between about 30% and that limit; note: 0% is about no effect
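Fluo-8 calcium influx in TRPV1-expressing cells, kinetic read (ex 480/em 520 nm). Compound added and read 3 min for agonist activity, followed by capsaicin at EC20 final and 2 min further read for enhancement.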
TRPV1 ag = human TRPV1 agonism. activation, % at 8.33 µM. TRPV1-expressing cells, Fluo-8 calcium influx, agonist mode. AID 540275. 0.19% of 320,000 active; in the data active = activation above about 80%; inconclusive = between about 30% and that limit; note: 0% is about no effect
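Fluo-8 calcium influx in TRPV1-expressing cells, kinetic read (ex 480/em 520 nm). Compound added and read 3 min for agonist activity, followed by capsaicin at EC20 final and 2 min further read for enhancement.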
TRPML1 agonist = agonists of human TRPML1 channel. AID 624414. Q9GZU1. 0.12% of 410,000 active. activation, % (test concentration not listed). TRPML1-expressing cells, Ca2+ dye fluorescence, FDSS; in the data active = activation above about 50%; inconclusive = mostly about 30% to 49%; note: 0% is about no effect
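Agonist activity was taken from a 110 s kinetic Ca2+ dye read on the FDSS after pinning compounds onto TRPML1-DL cells. The cells were seeded at 1,500/well with Tet inducer, incubated about 16 h, then dye-loaded at room temperature.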
TRHR agonist = TRH receptor (human) agonism. P34981. TRHR cells, calcium flux fluo-8, FDSS agonist mode. activation, % at 2 µM. 0.18% of 360,000 active; in the data active = activation above about 30%; note: 0% is about no effect
Target sequence (P34981 whole entry, looked up): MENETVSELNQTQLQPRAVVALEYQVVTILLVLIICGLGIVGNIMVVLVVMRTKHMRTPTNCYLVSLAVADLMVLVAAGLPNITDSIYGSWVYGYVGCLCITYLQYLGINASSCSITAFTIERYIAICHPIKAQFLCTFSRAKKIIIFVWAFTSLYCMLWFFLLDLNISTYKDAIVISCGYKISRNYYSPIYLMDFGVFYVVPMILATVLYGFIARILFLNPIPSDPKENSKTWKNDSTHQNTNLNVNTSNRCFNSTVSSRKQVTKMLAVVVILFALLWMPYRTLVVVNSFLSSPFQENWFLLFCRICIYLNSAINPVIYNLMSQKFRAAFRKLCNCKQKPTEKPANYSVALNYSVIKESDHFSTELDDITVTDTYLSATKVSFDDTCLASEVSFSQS
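In this calcium-flux screen, cells bearing human TRHR are dye-loaded with fluo-8, baselined for 10 cycles, then exposed to library compounds; positive kinetic calcium responses during the agonist phase mark hits, with TRH as control.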
TRHR enhancer = allosterically enhances the human TRH receptor; P34981; 0.66% of 360,000 active; TRHR cells, fluo-8 calcium fluorescence, EC20 TRH enhancement; enhancement, % at 2 µM; AID 493056; in the data active = enhancement above about 30%; note: 0% is about no effect
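TRHR-expressing cells loaded with fluo-8 calcium dye were read kinetically (ex 480/em 530) during compound addition, then stimulated with an EC20 of TRH (10 nM final). Enhancement of the Gq-mediated intracellular calcium response was scored.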
* marks the source's active call; other numbers are inactive results; ? = inconclusive; . = no result shown; ! = not active in a repeat.

SMILES	TRPML1 blocker	TRPV1 potentiator	TRPV1 ag	TRPML1 agonist	TRHR agonist	TRHR enhancer
Cc1ccc(NC(=O)CN(C)C(=O)c2cc3c(s2)CCCCC3)cc1	-29	-17	20	1	0	0
Cc1ccccc1-c1noc(-c2cc3ccccc3oc2=O)n1	-7	.	.	-1	0	-1
CCn1cc(S(=O)(=O)c2ccccc2)c(=O)c2cc(F)c(F)cc21	-2	.	.	0	0	43*
N#Cc1ccc(NC(=O)COc2ccccc2C(=O)Nc2ccccc2)cc1	.	.	.	0	.	.
CCCN(CCC)CCCNC(=O)c1cc2cc3ccc(Cl)cc3nc2o1	14	1	1	0	1	40*
N#CC1=C(N)Oc2cc(O)ccc2C1c1cccnc1 (stereo not given)	6	1	2	1	0	7
CCc1ccc(N=C2NC(=O)/C(=C/c3cc(OC)c(OC)c(OC)c3)S2)cc1	-1	-12	28	2	0	0
CCCCCCCCCCN(CCCCCCCCCC)c1ccc(/C=C/c2ccnc3ccccc23)cc1	.	.	.	1	.	.
CCOCc1c(C(=O)Nc2cc(OCC)c(N3CCOCC3)cc2OCC)oc2ccccc12	1	0	2	0	0	-10
CCOC(=O)c1ccc(NC(=O)Cn2nc(C)c3nn(-c4ccc(Cl)cc4)c(C)c3c2=O)cc1	5	.	.	1	0	34*
Cc1cccc(C)c1NC(=O)N1CCCCCCC1	2	-1	-3	0	0	39*
CC(C)/C=C1\CC/C(=C\c2ccc(N(C)C)cc2)C1=O	-24	3	?	64*	94*	18
CCOC(=O)N1CCC(NC(=O)c2ccc3c(c2)N(Cc2ccc(F)cc2)C(=O)c2ccccc2S3=O)CC1 (stereo not given)	20	.	.	0	1	37*
CC(=O)N1N=C(c2ccccc2)OC12CCCC2	-7	1	2	0	0	-2
Cc1cccc(OCC(=O)Nc2cc(C)c(O)c(-c3nc4ccccc4o3)c2)c1	.	.	.	0	.	.
Cc1[nH]c2ccccc2c1C(=O)C(=O)NC1CC1	5	-3	82*	0	2	6
CCCN1CNc2c(c(=O)[nH]c(=S)n2CCC(C)(C)C)C1	.	.	.	0	.	.
CC(C)C[C@@H](CN=[N+]=[N-])N1CCN(C)CCC1=O	-8	-4	-2	-1	0	31*
CCCN1CNc2c(c(=O)[nH]c(=S)n2CCc2c(OC)cccc2OC)C1	.	.	.	0	.	.
Cc1cc2c(cc1C)N[C@]1(C[C@H]3CCC(=O)N4CC[C@@H](C1)[C@@H]34)C(=Nc1ccccc1C)N2	.	.	.	-1	.	.
COc1ccc(CN2COc3ccc4c(-c5ccccc5)cc(=O)oc4c3C2)cc1	-13	.	.	1	-1	0
CCCS(=O)(=O)c1c(S(=O)(=O)CCC)c2cnccn2c1C(=O)c1ccc(Cl)cc1	8	-5	4	0	0	33*
CCOC(=O)c1c(C)oc2nc(C)nc(NCCCN3CCN(c4cccc(C)c4)C(C)C3)c12 (stereo not given)	?	.	.	0	-1	38*
CC(C)c1ccc(N=Cc2c(O)c3ccccc3oc2=O)cc1	.	-7	83*	.	0	-6
CCn1cc(C(=O)N2CCN(c3cccc(C)c3C)CC2)c(=O)c2ccc(C)nc21	-11	3	1	0	-1	6
SMILES	TRPML1 blocker	TRPV1 potentiator	TRPV1 ag	TRPML1 agonist	TRHR agonist	TRHR enhancer
Cc1n[nH]c(C)c1CCc1nc2c3ccccc3nc(SCC(N)=O)n2n1	19	-1	0	0	0	33*
CC1=CC(C)(C)N(C(=O)CN2C(=O)c3ccccc3C2=O)c2ccc(C)cc21	-5	-9	-1	61*	0	7
Cc1ccc(C)n1-c1ncn[nH]1	23	8	3	0	0	30*
Cc1ccccc1NC(=O)CN1CCCC1	8	.	.	0	.	.
Cc1ccccc1NC1=C(Cl)C(=O)N(C2CCCCC2)C1=O	-5	-30	?	3	3	-1
Cc1ccc(F)cc1NCC(=O)Nc1ccc(Br)cc1	7	-4	4	0	0	0
O=S(=O)(c1ccc(Cl)cc1)N1CCN(c2nc(-c3ccccc3)nc3ccccc23)CC1	.	.	.	-1	.	.
O=C1COc2ccc(C(=O)COC(=O)Cc3ccc(Cl)cc3)cc2N1	21	5	0	0	1	36*
